The record followed here is PubChem BioAssay (NCI).

About 83,000 compounds went through this panel and 20% of them were active in at least one assay; those are over-represented in the sample as a whole.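 Testing used 96-well plates and a 48-hour single-concentration exposure. Example: -40 means 40% of the starting cells died.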 Unmarked numbers belong to inactive results. The source made the active and inactive calls. Rule for the calls: active = growth percent below 10; inactive = the rest.

Test systems include NCI-H23 lung; NCI-H226 lung; NCI-H322M lung; HOP-62 NSCLC; NCI-H460 lung; HOP-92 NSCLC; A549/ATCC NSCLC; 786-0 renal; COLO 205 colon; DU-145 prostate; K-562 leukemia; MALME-3M melanoma; MDA-MB-231 breast; RXF 393 renal; SF-268 CNS; SF-295 CNS; SF-539 CNS; UACC-257 melanoma; M14 melanoma.
What all share (experiment): NCI-60 one-dose screen, 48 h (100 = growth as untreated, 0 = no growth, -100 = all killed)
Common to all, as to conditions: 10 µM unless noted

Consider `Cc1ccc(/C=C(/C#N)n2nnc3ncccc32)cc1`, for which the growth in the test with NCI-H23 lung is -1.23% (active); in the test on NCI-H226 lung it was 32.1%; in the test on NCI-H322M lung, 28.2%; with HOP-62 NSCLC, 20.5%; in the test with NCI-H460 lung it was -14% (active); in the test with HOP-92 NSCLC, -19.5% (active). Also, the growth in the test with A549/ATCC NSCLC is 2.14% (active); with 786-0 renal it was 5.6% (active); with COLO 205 colon, -45.3% (active); in the test on DU-145 prostate, -27.2% (active); in the test with K-562 leukemia it was 5.03% (active); in the test on MALME-3M melanoma, 22.7%. The growth with MDA-MB-231 breast was -3.95% (active); in the test with RXF 393 renal it was -28.4% (active); in the test with SF-268 CNS, 25.3%; in the test on SF-295 CNS it was 27.8%; in the test on SF-539 CNS it was -53.8% (active); in the test on UACC-257 melanoma, 31.1%. Also, the growth with M14 melanoma was -4.85% (active).

As for `CCN(CC)CCSc1ncnc2c1cnn2-c1ccc(S(N)(=O)=O)cc1`, the growth with NCI-H23 lung was 94.9%; in the test with NCI-H226 lung, 92.9%; in the test with NCI-H322M lung, 102%; with HOP-62 NSCLC it was 98.4%; in the test with NCI-H460 lung, 85.9%; in the test on HOP-92 NSCLC, 50.9%. Besides, the growth in the test on A549/ATCC NSCLC was 84.7%; in the test on 786-0 renal, 95.3%; with COLO 205 colon, 113%; in the test on DU-145 prostate, 97%; in the test on K-562 leukemia, 63.2%; in the test with MALME-3M melanoma, 69.1%. The growth in the test on MDA-MB-231 breast was 93.3%; in the test with RXF 393 renal, 34.2%; in the test with SF-268 CNS it was 105%; in the test with SF-295 CNS it was 54.5%; in the test with SF-539 CNS it was 94.4%; with UACC-257 melanoma it was 65.5%. The growth with M14 melanoma is 98.6%.

With `O=C(CNC(=O)c1cccc2ccccc12)Nc1ccccc1Oc1ccc(O)cc1`, the growth is 37.2% [5 µM] with NCI-H23 lung; 62.7% [5 µM] with NCI-H226 lung; 41.3% [5 µM] in the test on NCI-H322M lung; 35.7% [5 µM] in the test with HOP-62 NSCLC; 14.5% [5 µM] in the test with NCI-H460 lung; 77.5% [5 µM] in the test with HOP-92 NSCLC. The growth is 27.4% [5 µM] in the test on A549/ATCC NSCLC; 29.3% [5 µM] in the test with 786-0 renal; 5.7% [5 µM] (active) in the test with COLO 205 colon; 19.5% [5 µM] in the test on DU-145 prostate; 9.54% [5 µM] (active) with K-562 leukemia; 57.9% [5 µM] in the test with MALME-3M melanoma. Moreover, the growth was 47.7% [5 µM] in the test on MDA-MB-231 breast; -2.89% [5 µM] (active) with RXF 393 renal; 51.7% [5 µM] with SF-268 CNS; 6.5% [5 µM] (active) with SF-295 CNS; -11% [5 µM] (active) in the test on SF-539 CNS; 76.7% [5 µM] in the test with UACC-257 melanoma. Also, the growth with M14 melanoma was 9.58% [5 µM] (active).

On to `OCCCc1n(Cc2ccc3ccccc3c2)c2ccccc2[n+]1Cc1ccc2ccccc2c1`, for which the growth with NCI-H23 lung is 19%; in the test on NCI-H226 lung, 48.5%; in the test with NCI-H322M lung it was 49.9%; in the test on HOP-62 NSCLC, 37.5%; in the test with NCI-H460 lung, 18.4%; with HOP-92 NSCLC, -24.3% (active). The growth in the test on A549/ATCC NSCLC was 68.4%; with 786-0 renal, 36%; in the test with COLO 205 colon, -58.9% (active); with DU-145 prostate, 48.1%; with K-562 leukemia, 9.14% (active); with MALME-3M melanoma it was -11.2% (active). Besides, the growth was -17.7% (active) with MDA-MB-231 breast; 14.6% in the test on RXF 393 renal; 22.5% in the test on SF-268 CNS; 32.8% in the test with SF-295 CNS; 18.1% in the test with SF-539 CNS; -14.1% (active) in the test with UACC-257 melanoma. Also, in the test with M14 melanoma, the growth was 3% (active).

Turning to `Cc1sc2nc(NCc3ccccc3)[nH]c(=O)c2c1C`, the growth was 75.2% in the test with NCI-H23 lung; 82.1% in the test on NCI-H226 lung; 91.3% with NCI-H322M lung; 39.2% in the test on HOP-62 NSCLC; 26.6% in the test with NCI-H460 lung; 69.4% in the test with HOP-92 NSCLC. In addition, the growth in the test with A549/ATCC NSCLC is 33.6%; with 786-0 renal it was 67.2%; in the test on COLO 205 colon it was 34.7%; in the test on DU-145 prostate, 73.4%; in the test with K-562 leukemia, 12.9%; in the test on MALME-3M melanoma, 75.7%. Besides, the growth in the test on MDA-MB-231 breast was 59.8%; in the test on RXF 393 renal it was 69%; in the test with SF-268 CNS it was 74.2%; in the test with SF-295 CNS it was 52.4%; in the test on SF-539 CNS, 65.5%; in the test with UACC-257 melanoma, 73%. In addition, the growth in the test on M14 melanoma is 27.8%.

As for `COc1cnc2c(c1)C(=O)c1c-2n(CCCNC2=NCCS2)c(=O)c2cc(F)ccc12`, the growth was 6.62% (active) in the test on NCI-H23 lung; 3.93% (active) with NCI-H226 lung; 46.6% in the test with NCI-H322M lung; 11.2% with HOP-62 NSCLC; -43.8% (active) in the test with NCI-H460 lung; 50.9% in the test on HOP-92 NSCLC. The growth in the test on A549/ATCC NSCLC is 9.29% (active); in the test on 786-0 renal it was -90.5% (active); with COLO 205 colon it was 22.1%; in the test on DU-145 prostate, 14.9%; with K-562 leukemia, -34.4% (active); in the test on MALME-3M melanoma it was 27.8%. Moreover, the growth in the test on MDA-MB-231 breast is 51%; in the test with RXF 393 renal it was 35.1%; in the test on SF-268 CNS it was 23.2%; with SF-295 CNS, -5.74% (active); in the test on SF-539 CNS, -13.2% (active); in the test on UACC-257 melanoma it was 21.8%. For the same molecule, in the test on M14 melanoma, the growth was 5.96% (active).

`COc1cc(/C=C\C(C)=N\Nc2ccccc2)ccc1O`: the growth in the test on NCI-H23 lung is 91.2%; with NCI-H226 lung, 109%; in the test on NCI-H322M lung it was 128%; in the test with HOP-62 NSCLC, 67.5%; with NCI-H460 lung, 111%; in the test on HOP-92 NSCLC, 100%. Moreover, the growth was 80.7% in the test on A549/ATCC NSCLC; 97.4% with 786-0 renal; 111% in the test on COLO 205 colon; 102% in the test on DU-145 prostate; 56.1% with K-562 leukemia; 127% in the test on MALME-3M melanoma. The growth in the test with MDA-MB-231 breast was 76.8%; in the test with RXF 393 renal it was 108%; with SF-268 CNS, 76.4%; with SF-295 CNS, 85.5%; in the test on SF-539 CNS, 88.1%; with UACC-257 melanoma, 79.2%. Also, in the test on M14 melanoma, the growth is 97.5%.
